Pf growth 96h: P. falciparum growth inhibition at 96 hour, primary screen for plastid delayed-death inhibitors | P. falciparum luciferase reporter growth, 96 h | AID 504834 | 320,000 compounds, 6.9% hits | Potency, µM (top dose mostly 28.7 µM), for the others: top-dose activity change, negative = inhibition, actives largely listed as inhibitors; further: potency means the concentration at half of the fitted maximal effect; on the % scale 0 is the no-effect control and ±100 the full control effect
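Compounds incubated with erythrocytes infected by luciferase-expressing P. falciparum (2% hematocrit, 0.05% parasitemia final) for 96 hours, 37 C in 5% CO2. Growth inhibition scored as decreased luciferase luminescence.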
Pf growth 48h: P. falciparum growth inhibition at 48 hours (one generation); P. falciparum luciferase growth in erythrocytes, 48 h; Potency, µM (series often up to 28.7 µM), without a hit: top-dose activity change, negative = inhibition, actives largely listed as inhibitors; 310,000 compounds, 5.9% hits; AID 504832; further: potency means the concentration at half of the fitted maximal effect; on the % scale 0 is the no-effect control and ±100 the full control effect
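In quantitative HTS format, infected erythrocytes bearing luciferase-reporter parasites were treated for a single generation at 37 C. Luminescence after adding detection reagent served as the growth measure.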
CHX counter: affects cycloheximide protein synthesis inhibition readout, counter-screen; cell reporter, cycloheximide protein synthesis inhibition counterscreen; max response, %; 300,000 compounds, 12% hits; in the data active means max response mostly above about 13%, no sharp cut-off; inactive means mostly below about 14%; further: read at 38.3 µM for the half of the compounds with a filed dose; 0% is about no effect
Shiga inhibitor: blocks Shiga toxin action in Vero cells; Vero cells, Shiga toxin protein synthesis inhibition reporter; 290,000 compounds, 9.2% hits; AID 2315; inhibition, % at 38.7 µM; in the data active means inhibition mostly above about 28%, no sharp cut-off; inactive means mostly below about 43%; further: 0% is about no effect
Active calls of the source: *; [ ] = remark or other dose. Compounds with a hit are over-represented: about 21% of the library has one in this group of screens. Unless noted, the call rests on the fitted dose curve; in most records, active means well fitted inhibition curve with a large enough effect; inconclusive means small, poorly fitted or top-dose-only effect, or another doubt; inactive means no such curve, though single readings can be large or run the other way.

Results for CC(Cc1cccnc1)NC(=O)c1cc(COc2ccc(F)cc2Cl)on1 (configuration not stated) ?
Pf growth 96h: 46%; Pf growth 48h: -7%; CHX counter: 15; Shiga inhibitor: 35

What do the screens show for `Cc1ccc(C2CC(c3ccccc3)=NN2c2ccccc2)o1` (configuration not stated)?
Pf growth 96h: inconclusive; Pf growth 48h: inconclusive; CHX counter: 21*; Shiga inhibitor: 64*

Results for CCc1ccc(C(=O)Cn2ccsc2=N)cc1 ?
Pf growth 96h: -18%; Pf growth 48h: 6%; CHX counter: 54*; Shiga inhibitor: 91*

What do the screens show for `CCOc1ccc(NS(=O)(=O)c2csc(C(N)=O)c2)cc1`?
Pf growth 96h: 1%; Pf growth 48h: 1.9µM*; CHX counter: 1; Shiga inhibitor: 9

What do the screens show for `CCCCCC(=O)Nc1ccc2oc(-c3cncc(Br)c3)nc2c1`?
Pf growth 96h: inconclusive; Pf growth 48h: 28%; CHX counter: 26*; Shiga inhibitor: 31

Results for Cc1ccc(NC(=O)c2ccoc2C)cc1C ?
Pf growth 96h: 30%; Pf growth 48h: 109%; CHX counter: 40*; Shiga inhibitor: 107*

What do the screens show for `COc1ccccc1NC(=O)Nc1nc(CC(=O)N2CCN(c3ccc(F)cc3)CC2)cs1`?
Pf growth 96h: inconclusive; Pf growth 48h: 9.3µM*

How did COc1ccc(OC(C)C(=O)N2CCCc3ccccc32)cc1 (configuration not stated) do in these assays?
Pf growth 96h: -21%[5.75 µM]; Pf growth 48h: 8%; CHX counter: 15; Shiga inhibitor: 46

What do the screens show for `COc1ccc(C(=O)Nc2cccc(NC(=O)c3ccc(OC)c(OC)c3)n2)cc1OC`?
Pf growth 96h: -15%; Pf growth 48h: 10µM*; CHX counter: 22*; Shiga inhibitor: 39*

What do the screens show for `COc1ccc(CN2CCC(C(=O)Nc3ccc(Oc4cccnc4)cc3)CC2)c(C)c1C`?
Pf growth 96h: 29%; Pf growth 48h: 7.4µM*; CHX counter: -1; Shiga inhibitor: -1

What do the screens show for `Cc1snc(SCC(=O)c2ccc(F)cc2)c1C#N`?
Pf growth 96h: 300%; Pf growth 48h: inactive; CHX counter: 34*; Shiga inhibitor: 105*

What do the screens show for `Cc1cc(C)cc(N(CC(=O)NCc2ccc3c(c2)OCO3)C(=O)CCC(=O)Nc2ccccn2)c1`?
Pf growth 96h: inconclusive; Pf growth 48h: 1.3µM*; CHX counter: -3; Shiga inhibitor: 14

How did COc1ccccc1N(C)S(=O)(=O)c1ccc(C(=O)O)cc1 do in these assays?
Pf growth 96h: -4%; Pf growth 48h: 13%; CHX counter: -2; Shiga inhibitor: 3

Results for COc1ccccc1NC(=O)Cc1noc(CSc2nnc(C)n2C)n1 ?
Pf growth 96h: inconclusive; Pf growth 48h: inconclusive; CHX counter: -2; Shiga inhibitor: 16

How did Cc1cc(-c2csc(NC(=O)c3ccc(=O)n(C)n3)n2)c(C)n1CC1CCCO1 (configuration not stated) do in these assays?
Pf growth 96h: 7.4µM*; Pf growth 48h: inconclusive; CHX counter: -2; Shiga inhibitor: -7

What do the screens show for `C#CCOCCOCCOCCNc1nc(N2CCOCC2)nc(N2CCN(C(=O)[C@H](CCC(=O)O)n3cc(C(N)Cc4ccc(O)cc4)nn3)CC2)n1` (some centres not stated)?
Pf growth 96h: 17%; Pf growth 48h: 3%; CHX counter: -1; Shiga inhibitor: -9

How did c1cncc(CNc2cccc(-c3nc4ccccc4[nH]3)c2)c1 do in these assays?
Pf growth 96h: 54%; Pf growth 48h: 118%; CHX counter: 54*; Shiga inhibitor: active

Results for CCOC(=O)C1CCN(S(=O)(=O)c2c(Cl)ccc3nonc23)CC1 ?
Pf growth 96h: 2.3µM*; Pf growth 48h: -23%; CHX counter: 10; Shiga inhibitor: 2

What do the screens show for `O=c1[nH]c(-c2cccnc2)nc2sc(-c3ccccc3)cc12`?
Pf growth 96h: 57%; Pf growth 48h: 99%; CHX counter: 11; Shiga inhibitor: 13

How did O=C(COc1ccc(S(=O)(=O)N2CCOCC2)cc1Cl)NCC1CCCO1 (configuration not stated) do in these assays?
Pf growth 96h: inconclusive; Pf growth 48h: 2%; CHX counter: -8; Shiga inhibitor: -3

What do the screens show for `COc1ccccc1/C=C1\SC(N2CCC(C)CC2)=NC1=O`?
Pf growth 96h: -6%; Pf growth 48h: 0%[0.00184 µM]; CHX counter: 26*; Shiga inhibitor: 57*

What do the screens show for `O=C1NC(=O)N(Cc2ccccc2)C(=O)/C1=C\N1CCCc2ccccc21`?
Pf growth 96h: 70%; Pf growth 48h: 19%; CHX counter: 28*; Shiga inhibitor: 65

What do the screens show for `COc1ccc(-n2c(SCC(=O)Nc3ccc(C(=O)O)cc3)nnc2-c2ccccc2)cc1OC`?
Pf growth 96h: -5%; Pf growth 48h: 16%; CHX counter: -1; Shiga inhibitor: 2

Results for N#Cc1nc(-c2cccc(Cl)c2)oc1NCc1cccnc1 ?
Pf growth 96h: inconclusive; CHX counter: 26; Shiga inhibitor: 46*

What do the screens show for `Cc1ccc2oc(-c3cccc(NC(=O)c4ccc(Br)o4)c3)nc2c1`?
Pf growth 96h: 125%; CHX counter: 26*; Shiga inhibitor: 38

Results for CC(=O)c1ccc(NC(=O)C2CCCN(S(=O)(=O)c3c(C)[nH]c(=O)[nH]c3=O)C2)cc1 (configuration not stated) ?
Pf growth 96h: 4.1µM*; Pf growth 48h: 157%; CHX counter: 19; Shiga inhibitor: 1

What do the screens show for `Cc1ccc(S(=O)(=O)N(C)C)cc1NC(=O)COC(=O)CN1C(=O)c2ccccc2C1=O`?
Pf growth 96h: -10%; Pf growth 48h: -15%

Results for Cc1ccccc1NC(=O)c1ocnc1C ?
Pf growth 96h: -20%; Pf growth 48h: 1%; CHX counter: 1; Shiga inhibitor: 0

How did NC(N)=NS(=O)(=O)c1ccc(NC(=S)NC(=O)/C=C/c2ccc(F)cc2)cc1 do in these assays?
Pf growth 96h: inconclusive; Pf growth 48h: 10%; CHX counter: -3; Shiga inhibitor: -13

What do the screens show for `Cc1nnc(SCC(=O)NCC(=O)Nc2ccc(F)c(F)c2F)n1Cc1ccccc1`?
Pf growth 96h: -2%; Pf growth 48h: -1%; CHX counter: 5; Shiga inhibitor: -2

How did CN1CCN(S(=O)(=O)c2cccc(C(=O)Nc3ccccc3N3CCCC3)c2)CC1 do in these assays?
Pf growth 96h: -15%; Pf growth 48h: -9%; CHX counter: -3; Shiga inhibitor: -11

How did O=C(NCCCNC(=O)c1cnccn1)c1cccc(Cl)c1 do in these assays?
Pf growth 96h: 12%; Pf growth 48h: -14%; CHX counter: -1; Shiga inhibitor: -6

What do the screens show for `COc1ccc(OC)c(NC(=O)Nc2nnc(N3CCC(C)CC3)s2)c1`?
Pf growth 96h: inconclusive; Pf growth 48h: 55%; CHX counter: -3; Shiga inhibitor: -7

How did O=C(Nc1ccc2oc(-c3cccnc3)nc2c1)c1ccc(Br)o1 do in these assays?
Pf growth 96h: inconclusive; CHX counter: -4; Shiga inhibitor: -6

What do the screens show for `O=C(CN1CCN(Cc2ccccc2Cl)C1=O)NCc1ccccn1`?
Pf growth 96h: -4%; Pf growth 48h: 13%; CHX counter: -3; Shiga inhibitor: -13

Results for CN(CC(=O)Nc1c(Cl)cccc1Cl)C(=O)c1ccc2ccccc2n1 ?
Pf growth 96h: 73%; Pf growth 48h: 37%
